Screening results deposited in PubChem BioAssay by National Center for Advancing Translational Sciences (NCATS).
This is a sample that favours compounds with a hit; in the whole collection about 3.6% have one here.
GALC G270D act = enhancers of human galactocerebrosidase G270D mutant activity in cells. AID 1159614. actives 0.1% (n = 45,000). 145M-Twi-hGALC-G270D cells (Twitcher mouse brain line with human GALC G270D), HMU-beta-Gal fluorescence, 48 h. Potency, µM (highest dose often 57.5 µM), most hits filed as activators. P54803; also: 0% is about no effect; nearly all actives have a fitted effect of over 65% in size
Target sequence (P54803 whole entry G286D): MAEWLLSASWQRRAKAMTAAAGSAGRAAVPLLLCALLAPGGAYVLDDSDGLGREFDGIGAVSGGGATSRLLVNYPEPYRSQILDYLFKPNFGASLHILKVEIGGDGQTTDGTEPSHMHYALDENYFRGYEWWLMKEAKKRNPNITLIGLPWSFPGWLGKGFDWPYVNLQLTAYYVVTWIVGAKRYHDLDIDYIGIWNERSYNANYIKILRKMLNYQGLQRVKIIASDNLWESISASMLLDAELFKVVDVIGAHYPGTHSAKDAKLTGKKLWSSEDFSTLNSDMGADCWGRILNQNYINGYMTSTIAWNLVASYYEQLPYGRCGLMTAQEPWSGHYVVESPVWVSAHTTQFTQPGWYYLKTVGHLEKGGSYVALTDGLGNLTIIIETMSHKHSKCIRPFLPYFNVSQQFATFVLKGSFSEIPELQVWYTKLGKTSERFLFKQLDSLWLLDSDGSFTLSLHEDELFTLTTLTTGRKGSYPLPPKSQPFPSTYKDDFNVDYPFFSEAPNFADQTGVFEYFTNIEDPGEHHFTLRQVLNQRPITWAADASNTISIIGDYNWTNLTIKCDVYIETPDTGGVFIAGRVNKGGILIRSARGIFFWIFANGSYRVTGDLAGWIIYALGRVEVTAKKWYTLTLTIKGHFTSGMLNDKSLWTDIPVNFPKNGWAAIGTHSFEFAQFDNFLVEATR
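Live 145M-Twi cells (Twitcher mouse brain-derived, GALC-null) stably expressing human GALC-G270D, with a wild-type GALC line, were compound-treated. Residual GALC activity was then read as fluorescence from 0.1 mM final HMU-β-gal at pH 5.2; higher signal means activation.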
mTORC1 inh = reduces mTORC1 signaling in Tsc2 and p53 null MEF cells | Tsc2-/- p53-/- MEF, phospho-rpS6 immunofluorescence/PI, 24 h | Potency, µM (doses to about 38.3 µM), for inactives: at the top dose activity change, negative = inhibition, actives largely listed as inhibitors | actives 0.78% (n = 44,000) | AID 493208;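 also: plate controls were DMSO for no effect and rapamycin for full effect; nearly all actives have a fitted effect of over 50% in size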
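Tsc2-/-, p53-/- mouse embryonic fibroblasts (empty-vector line) exposed to compound 24 hrs at 37 C, fixed, immunostained for phospho-rpS6 and counterstained with propidium iodide. Acumen laser scanning gives % positive cells from Alexa 488/PI ratio, thresholded using 7.5 nM rapamycin; PI count gives viability.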
S16 F2sN tox = cytotoxicity in S16 Pmp22-F2sN Schwann cells; S16 Pmp22-F2sN Schwann cells viability, CellTiter-Glo, 24 h; Potency, µM (highest dose often 57.5 µM), for the others: at the highest dose activity change, negative = cytotoxicity, actives largely listed as cytotoxic; actives 0.48% (n = 43,000); AID 1508642; also: % is scaled to controls: 0 for no effect and ±100 for the full control effect; nearly all actives have a fitted effect of over 65% in size
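S16 Schwann cells carrying the Pmp22-F2sN reporter, seeded in 1536-well format, were exposed to library compounds for 24 h at 37C. Viability was read as CellTiter-Glo luminescence after 15 min at room temperature.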
PMP22 txn prim = PMP22 gene transcription modulation; S16 Pmp22-F2sN Schwann cells (luciferase reporters placed in the Pmp22 gene), FLuc/NLuc coincidence luminescence, 24 h; Potency, µM (doses to about 57.5 µM), without a hit: at the top dose activity change, negative = inhibition, usual class: inhibitors; actives 2% (n = 43,000); AID 1508649; active = clear falling dose curves in both reporters; inconclusive = both reporters move, but less clearly or upward; inactive = either reporter flat; the % is the NLuc reporter signal; also: % is scaled to controls: 0 for no effect and ±100 for the full control effect
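Luminescent read-out of sequential FLuc and NLuc signals from a reporter embedded in the Pmp22 3' UTR of S16 Schwann cells, taken after 24 h compound exposure at 37C; compounds reducing both signals score as inhibitors of expression.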
NTMT1 inh = NTMT1 methyltransferase inhibition. NTMT1 MTase-Glo SAH luminescence, purified enzyme. actives 2.5% (n = 59,000). Q9BV86. Potency, µM (top dose mostly 114 µM), for inactives: at the highest dose activity change, negative = inhibition, hits mostly inhibitors. AID 1645870;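 also: plate controls were DMSO vehicle for no effect and no enzyme for full effect; nearly all actives have a fitted effect of over 65% in size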
OvCa metastasis = blocks SKOV3ip1 adhesion and invasion in omental model | SKOV3ip1-GFP adhesion/invasion on 3D omental model, fluorescence | Potency, µM (titrated, usually from 45.8 µM), inactives show top-dose activity change, negative = inhibition, most hits filed as inhibitors | actives 0.1% (n = 46,000) | AID 1963576;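 also: plate controls were DMSO wells for no effect and tomatine positive control wells for full effect; nearly all actives have a fitted effect of over 65% in size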
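Adhesion/invasion was scored as fixed GFP-labeled SKOV3ip1 cell counts (488/509 nm), normalized to DMSO and tomatine controls. Cancer cells in serum-free medium, with four compound doses (0.36-46 umol/L), sat 2 hr at RT then 16 hr at 37 C on a 48 hr fibroblast/mesothelial/ECM culture.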
* hit, by the source's call; i = inactive; ? = inconclusive; . = not tested or not shown; ! = not active in a repeat; [ ] = remark or other dose. Unless noted, calls follow the shape of the dose curve; as a rule, active = well fitted curve in the direction sought with a large enough effect; inconclusive = small, poorly fitted or top-dose-only effect, or another doubt; inactive = no such curve, though single readings can be large; an effect the other way counts as inactive or inconclusive. Potency is read from the fitted curve at half-maximal effect.

SMILES | GALC G270D act | mTORC1 inh | S16 F2sN tox | PMP22 txn prim | NTMT1 inh | OvCa metastasis
O=C(O)CCc1cccc(O)c1O[C@@H]1O[C@H](CO)[C@@H](O)[C@H](O)[C@H]1O | . | . | . | . | 14.7%[29.8 µM] | .
CCC[C@H](NC(=O)C(C#N)=Cc1cccc(Br)n1)c1ccccc1 | . | . | . | . | 10.6%[57.5 µM] | 11.8µM*
C[C@@H]1O[C@@H](O[C@H]2[C@H](O[C@H]3[C@H](O[C@H]4CC[C@@]5(C=O)C(CC[C@]6(C)C5CC=C5C7CC(C)(C)C[C@@H](O)[C@]7(C)CC[C@]56C)C4(C)C)O[C@H](C(=O)O)[C@@H](O)[C@@H]3O)OC[C@@H](O)[C@@H]2O)[C@H](O)[C@H](O)[C@H]1O (stereo not given in full) | . | . | . | . | -3.4%[12.6 µM] | .
CCCCOC(=O)CC(CC(=O)OCCCC)(OC(C)=O)C(=O)OCCCC | i | . | . | . | -17.9%[57.5 µM] | .
COc1ccc(S(=O)Cc2ccc(C(=O)N3CCN(c4cccc(C)c4C)CC3)o2)cc1 (stereo not given) | i | -28.3% | ? | ? | 5.8% | -5.2%
Cc1noc(/C=C/c2ccco2)c1S(=O)(=O)N1CCC(C(=O)Nc2ccc(F)cc2F)CC1 | i | -0.7% | 1.3% | ? | 14.0% | -3.0%
O=C1Cc2cc(C(=O)c3ccco3)ccc2N1 | . | . | . | . | -5.1% | .
CC(=O)N1CCCc2cc(S(=O)(=O)N3CCCC(C(=O)NCc4ccccc4Cl)C3)ccc21 (stereo not given) | i | 6.2% | -25.8% | ? | 2.8% | 0.2%
COc1ccc(C(=O)Nc2cc(-c3nc4ccccc4s3)ccc2OC)cc1 | i | 16.5µM* | ? | ? | 6.3% | ?
CN[C@@H](C)C(=O)N[C@@H]1C(=O)N(Cc2c(C)ccc3ccccc23)c2ccc(C#N)cc2N(C(C)=O)[C@H]1C | . | . | . | . | 24.0% | .
COc1ccc(C2Nc3ccccc3C(=O)N2Cc2cccnc2)cc1COc1ccc(NC(C)=O)cc1 (stereo not given) | . | . | . | . | 15.5% | .
COc1ccc(NC(=O)Cn2c(=O)c3cccn3c3ccccc32)cc1 | i | -18.8% | 5.3% | 6.7% | 1.8% | 13.3%
NS(=O)(=O)c1ccc(NC2=CC(=O)c3ccccc3C2=O)cc1 | . | . | . | . | ? | -12.0%
O=C(Cc1ccc(Cl)c(Cl)c1)Nc1ccc([S+](=O)([O-])Nc2nnc(-c3ccccn3)s2)cc1 | . | . | . | . | 79.4µM* | .
O=S(=O)(N=Cc1c(O)ccc2ccccc12)c1cccs1 | . | . | . | . | -11.3%[57.5 µM] | 23.3%
COc1ccc(CCNC(=O)CCCn2nc(C)c3sc4ccccc4c3c2=O)cc1OC | i | 18.5µM* | -9.6% | -31.8% | -3.7% | -1.2%
COc1cccc(NC(=O)Cn2nc3c4ccccc4n(Cc4cccc(F)c4)cc-3c2=O)c1 | i | -5.1% | 10.7% | -41.7% | -21.2% | -7.5%
Cc1ccc(-n2nc3c(N4CCC(C(=O)NCCc5ccccc5)CC4)nnc(C)c3c2C)cc1 | i | -4.7% | 28.2µM* | ? | -0.2% | -13.9%
CNCc1ccc(-c2[nH]c3cc(F)cc4c3c2CCNC4=O)cc1 | . | . | . | . | 6.31µM*! | -5.7%
COc1cccc(CNc2ccc(S(=O)(=O)Nc3ccc(C4CCNCC4)cc3)cc2)c1O | . | . | . | . | 39.8µM* | .
C=C1CC2OC(=O)C(=C)C2C(O)/C=C(\C)CCC1O (stereo not given) | . | . | . | . | 9.5%[57.5 µM] | .
C[C@]1(OC(=O)/C=C/c2ccc(O)cc2)C[C@@H](O)[C@]2(O)C=CO[C@@H](O[C@@H]3O[C@H](CO)[C@@H](O)[C@H](O)[C@H]3O)C12 (stereo not given in full) | . | . | . | . | 15.0%[29.8 µM] | .
NS(=O)(=O)c1ccc(Cc2c(-c3cccc(-c4ccccc4)c3)nn(-c3nc(C(=O)O)cs3)c2CC2CC2)cc1 | . | . | . | . | 44.7µM* | .
COc1ccc(Nc2nc(N)c3cc(OC)c(OC)cc3n2)cc1 | i | 18.5µM* | ? | ? | ? | ?
O=c1sn(-c2cccc3ccccc23)c(=O)n1Cc1ccccc1 | . | . | . | . | 12.6µM* | .
SMILES | GALC G270D act | mTORC1 inh | S16 F2sN tox | PMP22 txn prim | NTMT1 inh | OvCa metastasis
Cc1cc2nc3ccc(=[N+](C)C)cc-3sc2cc1N | i | . | . | . | 22.4µM* | .
c1cc(-c2cnn3cc(-c4ccc(OCCN5CCCCC5)cc4)cnc23)ccn1 | . | . | . | . | 34.1µM*! | 54.1%
Cc1ccc(O)c(C(CC(=O)NCC2(c3ccccc3)CCCC2)c2ccccc2)c1 (stereo not given) | i | 18.5µM* | ? | ? | 13.5% | ?
Cc1ccc(C2c3c(-c4ccccc4O)n[nH]c3C(=O)N2CCc2ccccc2)cc1 (stereo not given) | i | 16.5µM* | -25.2% | ? | 7.4% | ?
CCOc1ccccc1Nc1nc(-c2cccc(Cl)c2)c2c(n1)-c1ccccc1OC2 | i | 2.93µM* | 3.9% | -10.7% | -0.1% | -7.7%
CS(=O)(=O)c1ccc(-c2cn3ccccc3n2)cc1 | i | . | . | . | 7.08µM* | .
C=C1[C@H]2CC[C@]3(O)[C@@](CC[C@@H]4[C@](C)(C(=O)O)CCC[C@]43C)(C2)[C@H]1OC(=O)/C(C)=C\C | . | . | . | . | 1.1%[29.8 µM] | .
Cn1cc(C2=C(c3cn(CCCSC(=N)N)c4ccccc34)C(=O)NC2=O)c2ccccc21 | . | . | . | . | 3.16µM* | .
CC(=O)Nc1ccc(S(=O)(=O)N2CCN(S(=O)(=O)c3c(F)cccc3F)CC2)cc1 | . | . | . | . | -3.4% | .
COc1ccc(C(=O)Nc2c(C(=O)c3ccc(F)cc3)oc3ccccc23)cc1 | i | 0.6% | -1.5% | 10.2µM* | 5.0% | i
Cc1ccc(S(=O)(=O)C(CNS(=O)(=O)c2cc(F)ccc2F)c2cccs2)cc1 (stereo not given) | i | -0.1% | 20µM* | ? | -0.8% | -4.8%
